The list is not random: actives were taken first. Their share in the collection is about 5.8%.
KB-3-1 cytotox = kills parental KB-3-1 adenocarcinoma cells | KB-3-1 viability, CellTiter-Glo ATP luminescence, 72 h | Potency, µM (top dose mostly 46.1 µM), hits mostly cytotoxic | 400,000 compounds, 1.4% hits | AID 1347075; further: nearly all actives have a fitted effect of over 60% in size
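KB-3-1 parental drug-naive adenocarcinoma cells in DMEM/10% FBS, incubated 72 h at 37 C with pin-transferred compounds across a concentration series. Viability by CellTiter-Glo luminescence; concentration-response curves fitted after normalization.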
MCF10A rereplic = inducers of DNA re-replication in MCF 10A breast cells. MCF 10A DNA re-replication, Hoechst nuclear intensity, 48 h. Potency, µM (titrated, usually from 46.1 µM), actives largely listed as activators. 350,000 compounds, 2.9% hits. AID 624296; further: nearly all actives have a fitted effect of over 50% in size
PINK1 expr mod = changes PINK1 expression; 410,000 compounds, 0.2% hits; AID 624263; PINK1 immunofluorescence, high-content cytometry, 24 h; Potency, µM (series often up to 76.6 µM), actives largely listed as activators; active means well fitted activation curve with a large enough effect; inconclusive means small, poorly fitted or top-dose-only effect; cell line not stated here; further: nearly all actives have a fitted effect of over 65% in size
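Decision-based qHTS: stable cells, 24 h exposure to five compound concentrations, CCCP as control. Fixed cells stained for PINK1 plus nuclear, mitochondrial and cell markers, cytometer read.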
SW480 rereplic = induces DNA re-replication in SW480 colon adenocarcinoma cells; SW480 DNA re-replication, Hoechst DNA content imaging, 48 h; Potency, µM (top dose mostly 46.1 µM), usual class: activators; 340,000 compounds, 1.8% hits; AID 624297; further: nearly all actives have a fitted effect of over 55% in size
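250 cells/well; 23 nL cpd via pin tool; 48 hr, 37 C, 5% CO2; Hoechst 40 min; imager read of total nuclear intensity, ex 405/em 500-530 nm.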
ALOX12 inh = inhibitors of human 12S-lipoxygenase ALOX12; P18054; purified 12hLO, xylenol orange hydroperoxide absorbance; Potency, µM (doses to about 108 µM), most hits filed as inhibitors; 580,000 compounds, 1.1% hits
Target sequence (P18054 whole entry, looked up): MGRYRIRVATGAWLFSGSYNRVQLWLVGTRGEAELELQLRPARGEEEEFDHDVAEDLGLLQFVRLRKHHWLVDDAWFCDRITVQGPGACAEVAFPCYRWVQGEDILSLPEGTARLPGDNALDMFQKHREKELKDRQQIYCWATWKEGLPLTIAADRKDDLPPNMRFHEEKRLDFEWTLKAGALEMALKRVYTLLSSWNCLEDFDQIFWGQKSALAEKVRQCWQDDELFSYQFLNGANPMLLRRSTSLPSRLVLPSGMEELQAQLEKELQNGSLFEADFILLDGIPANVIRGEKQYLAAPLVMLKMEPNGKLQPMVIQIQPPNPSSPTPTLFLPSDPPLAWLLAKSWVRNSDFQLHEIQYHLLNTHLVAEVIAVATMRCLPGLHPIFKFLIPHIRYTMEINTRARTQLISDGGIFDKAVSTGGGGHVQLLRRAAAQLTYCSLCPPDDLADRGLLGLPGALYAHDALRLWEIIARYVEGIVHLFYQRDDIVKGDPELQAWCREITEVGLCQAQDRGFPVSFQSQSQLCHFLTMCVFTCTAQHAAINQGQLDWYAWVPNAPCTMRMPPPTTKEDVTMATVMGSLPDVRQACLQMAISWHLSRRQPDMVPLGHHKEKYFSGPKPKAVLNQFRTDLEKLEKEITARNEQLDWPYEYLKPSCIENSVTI
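Hydroperoxide product was detected by ferrous iron/xylenol orange as the 573 to 405 nm absorbance ratio. Arachidonic acid at 40 uM (final) was turned over for 30 min at room temperature by 150 nM human 12hLO, pH 7.0 Hepes buffer, after 15 min compound preincubation.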
KB-V1 MDR tox = KB-V1 MDR subline cytotoxicity; 400,000 compounds, 3.4% hits; Potency, µM (titrated, usually from 46.1 µM), actives largely listed as cytotoxic; KB-V1 MDR cells viability, CellTiter-Glo, 72 h; AID 1347076; further: nearly all actives have a fitted effect of over 60% in size
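KB-V1 cells (P-gp-expressing MDR subline of KB-3-1) in phenol-red-free DMEM with 10% FBS were exposed to library compounds over a concentration series for 72 h at 37 degrees C. Viability read by CellTiter-Glo luminescence; concentration-effect curves fitted after normalization.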
Hits are given with their value; . = inactive; ? = inconclusive; / = not tested or not shown; [ ] = remark or other dose. Unless noted, the call rests on the fitted dose curve; in most records, active means well fitted curve in the direction sought with a large enough effect; inconclusive means small, poorly fitted or top-dose-only effect, or another doubt; inactive means no such curve, though single readings can be large; an effect the other way counts as inactive or inconclusive.

SMILES	KB-3-1 cytotox	MCF10A rereplic	PINK1 expr mod	SW480 rereplic	ALOX12 inh	KB-V1 MDR tox
CCN(CC)c1cc(C)c2cc(NC(=O)c3ccc(OC)c(OC)c3)ccc2n1	16µM	/	.	/	.	.
COc1cc(Cl)c(CNC[C@H]2O[C@@H](n3cnc4c(N)ncnc43)[C@H](O)[C@@H]2O)c(Cl)c1O	.	7.3µM	.	.	.	.
Clc1ccc(CNC[C@H]2Cn3c(-c4ccccc4)cnc3CO2)cc1	/	/	/	/	25µM	/
Cc1ccc(C(=O)N(C)C2CCCCC2)cc1I	/	/	/	/	.	/
CSc1cccc(NC(=S)NCCSc2ccc(Cl)cc2)c1	/	/	/	/	35µM	/
CCOCCCn1c(=NC(=O)c2ccco2)c(C(=O)OCC)cc2c(=O)n3cccc(C)c3nc21	.	?	.	1.6µM	.	?
CCC(CC)C(=O)Nc1nn2c(CC(C)C)nnc2s1	/	/	/	/	16µM	/
O=C(Cc1n[nH]c(=O)c2ccccc12)OCC(=O)c1ccc2c(c1)OCCO2	1.5µM	2.1µM	.	4.6µM	.	?
Cc1cccc(NC(=S)NCCSc2ccc(Cl)cc2)c1	.	?	?	.	?	?
O=C1CSC(c2cccnc2)N1c1ccccc1 (stereo unspecified)	.	.	.	?	?	.
O=C(CSc1ccccc1F)NC(=O)C1CCCCC1	/	/	/	/	.	/
COc1ccccc1NS(=O)(=O)c1ccc(N/N=C/c2ccccc2OCC(=O)O)c([N+](=O)[O-])c1	.	?	.	.	?	.
COc1ccc(-c2nc3c(C)cc(Br)cn3c2CC(C)(C)C)cc1OC	.	/	.	/	32µM	.
Cc1nnc(SCc2nc3ccccc3s2)n1-c1ccccc1	.	.	/	.	?	.
O=C(OCc1ccccc1)N1CCOCC12CCN(Cc1cccs1)CC2	/	/	/	/	.	/
N#C/C(=C/c1ccc(Sc2nc3ccccc3[nH]2)o1)c1cccc(F)c1	.	.	?	?	?	7.31µM
CCN(CC)C(=S)SCc1ccc(C(=O)O)cc1	/	/	/	/	.	/
Cc1ccc2oc(-c3cccc(NC(=O)c4ccccc4[N+](=O)[O-])c3C)nc2c1	/	/	/	/	.	/
O=C(N/N=C/c1sc(N2CCOCC2)nc1-c1ccccc1)c1cccc(S(=O)(=O)N2CCCC2)c1	3.7µM	15µM	?	.	.	?
CCCCN(C)C(=O)Cn1c(C2CC(=O)N(c3cccc(C)c3)C2)nc2ccccc21 (stereo unspecified)	/	/	/	/	.	/
CCC(C)c1ccc(NC(=O)CCc2ncc(-c3ccccc3F)o2)cc1 (stereo unspecified)	/	/	/	/	.	/
Cc1nc2ncnn2c(N2CCN(c3cccc(C(F)(F)F)c3)CC2)c1C	20.6µM	.	.	.	.	2.59µM
CC1(C)Cc2c(c(N3CCCC3)nc3sc(C(=O)Nc4ccccc4)c(N)c23)CO1	.	2.9µM	.	?	.	.
CCCCn1c(=O)[nH]c(=O)c2c1nc(CSc1nnnn1CC(C)C)n2CC	/	/	/	/	.	/
COCCNC(=O)C(C)[C@@H]1CC[C@@]2(C)CC[C@H](NC(=O)c3cnccn3)[C@@H](C)[C@@H]2[C@H]1O (stereo partly specified)	/	/	/	/	.	/
SMILES	KB-3-1 cytotox	MCF10A rereplic	PINK1 expr mod	SW480 rereplic	ALOX12 inh	KB-V1 MDR tox
Cc1nc(SCC(=O)NCc2ccco2)[nH]c(=O)c1C	.	23.1µM	.	?	.	?
CCOc1cc(C(=O)NC(C)C2CC3CCC2C3)cc(OCC)c1OCC (stereo unspecified)	.	13µM	.	.	.	.
N#Cc1cccc(NC(=O)CNc2ccccc2C(N)=O)c1	/	/	/	/	.	/
O=C(Nc1ccc2c(c1)OCCO2)C(Nc1ccccc1)c1ccccc1F (stereo unspecified)	/	/	/	/	.	/
CCCCCCN1C=CC(=C/C=C(\C#N)C(=O)OCC)C=C1	.	.	13µM	.	.	8.2µM
Cc1ccc(C(=O)/C=C/c2ccc(-c3ccccc3Cl)o2)cc1	/	/	/	/	7.08µM	/
CC(Sc1nnc(NC2CC2)s1)C(=O)Nc1ccc(N2CCOCC2)cc1 (stereo unspecified)	.	.	.	.	.	.
O=C(/C=C/c1ccc(O)c([N+](=O)[O-])c1)c1ccc2ccccc2c1	.	7.3µM	.	?	.	.
CCn1c(-c2cc(Cl)ccc2OC)n[nH]c1=S	.	.	.	.	?	.
COc1ccc(NC(=O)Cn2nnc(-c3ccccc3F)n2)cc1Cl	.	.	.	.[9.22 µM]	.	.
COCCn1c(=S)[nH]c2cc(C(=O)N3CCN(c4ccccc4OC)CC3)ccc2c1=O	.	.	.	.	.	14.6µM
CCOC(=O)c1c(N2C(=O)Nc3cc(Cl)c(Cl)cc3N2O)sc2c1CCCCC2	.	2.3µM	.	.	/	.
NS(=O)(=O)c1ccc(N/N=C/c2ccc(F)cc2)c([N+](=O)[O-])c1	/	/	/	/	.	/
O=C(/C=C/c1ccc(-c2ccccc2Cl)o1)c1ccc(F)cc1	/	/	/	/	11.2µM	/
Cc1ccc(/C=C2\CCC3=C2OC(N)=C(C#N)C3c2ccc(C)cc2)cc1 (stereo unspecified)	.	2.91µM	?	11.2µM	/	.
FC(F)(F)c1ccc(N2CCOCC2)c(Nc2nc3ccccc3n3cnnc23)c1	?	23µM	.	?	.	?
CCN1C(=O)N[C@@H](c2cccc(F)c2)C(C(C)=O)=C1C	.	?	.	.	.	.
CSc1ccc(/C=C/C(=O)Nc2ccccc2-c2cccs2)cc1	/	/	/	/	.	/
O=C(CCCSc1nc2ccccc2s1)NCc1ccc(F)cc1	/	/	/	/	.	/
O=C(CSc1ccc2nnc(-c3cccc(F)c3)n2n1)NCC1CCCO1 (stereo unspecified)	.	.	.	.	3.55µM	.
